Test [1] relates to Zika virus NS2B-NS3 protease (unlinked complex). As to the kind of experiment: Primary screen GU Rhodamine qHTS for Zika virus inhibitors: Unlinked NS2B-NS3 protease assay (AID 1347159). Also: nearly all actives have a fitted effect of over 60% in size. Also: potency is read from the fitted curve at half-maximal effect. In short, it runs like this: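 Noncovalent NS2B hydrophilic domain–NS3 protease domain complex (25 nM) preincubated 15 min at room temperature with compounds (up to 114 microM) in 10 mM Tris-HCl pH 8.0, 0.01% Tween 20; 1.5 microM Rhodamine110 substrate added, fluorescence change over 15 min fitted to Hill equation.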
(In general: In qHTS, concentration-response curves come from the screen itself.)

The subject of test [2] is Zika virus NS2B-NS3 protease (linked construct). The experiment in a line: Primary screen NINDS Rhodamine qHTS for Zika virus inhibitors (AID 1347160). Also: nearly all actives have a fitted effect of over 55% in size. In short, it runs like this:
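Purified linked NS2B-NS3 protease (NS2B hydrophilic domain joined to NS3 protease by flexible linker), 25 nM in 10 mM Tris-HCl pH 8.0, 0.01% Tween 20. Compounds titrated, 15 min preincubation at room temperature; 1.5 microM Rhodamine110 substrate, FITC fluorescence change over 15 min.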

The values that follow come from PubChem BioAssay (NCATS).

Inconclusive results are not listed. Unmarked numbers belong to inactive results. Activity calls are given as the source filed them. Calls follow the shape of the dose curve; as a rule, active = well fitted inhibition curve with a large enough effect; inconclusive = small, poorly fitted or top-dose-only effect; inactive = no such curve, though single readings can be large or run the other way.
% is scaled to controls: 0 for no effect and ±100 for the full control effect.

As to `CC(=O)O[C@@H]1C[C@@H](OC(C)=O)C(C)(C)/C=C/[C@H](C)[C@H](OC(C)=O)[C@@]2(O)C[C@H](C)[C@H](OC(=O)c3ccccc3)[C@@H]2/C=C/1C`, the Potency result in test [1] and in test [2] was “inactive” throughout.

`CC1CCC2(C(=O)O)CCC3(C)C(=CCC4C5(C)CCC(OC(=O)/C=C/c6ccccc6)C(C)(C)C5CCC43C)C2C1C` (configuration not stated): the Potency result in test [1] and in test [2] was “inactive” in each case.

Regarding `COc1cc(C)c(C(=O)O[C@H]2[C@@H](OC(C)=O)[C@H](n3ccc(=O)[nH]c3=O)O[C@@H]2CO)c(OC)c1`, the Potency entry in test [1] and in test [2] was “inactive” each time.

As to `COC(=O)Cc1cc2c(c([N+](=O)[O-])c1)N(C(=O)CC[C@H](N)C(=O)O)CC2`, the Potency entry in test [1] and in test [2] was “inactive” throughout.

On to `Cc1cccc(S(=O)(=O)N2CCC[C@@H]2CCN2CCC(C)CC2)c1`, for which the Potency result in test [1] and in test [2] was “inactive” each time.

As for `Fc1ccc2nc(CCC#Cc3ccccn3)cn2c1`, the Potency result in test [1] and in test [2] was “inactive” throughout.

Consider `CCOC(=O)C(CCc1ccccc1)NC(C)C(=O)N1C(=O)N(C)CC1C(=O)O` (configuration not stated), for which the Potency entry in test [1] and in test [2] was “inactive” in each case.

Regarding `Cn1nnc(-c2ccc(-c3ccc(N4C[C@H](CO)OC4=O)cc3F)cn2)n1`, the Potency result in test [1] and in test [2] was “inactive” each time.

For `C=CC1C(OC2OC(CO)C(O)C(O)C2O)OC=C(C(=O)OC)C1CC(=O)OCC1C(C)C(O)CC1C(CO)COC(=O)CC1C(C(=O)O)=COC(OC2OC(CO)C(O)C(O)C2O)/C1=C\C` (configuration not stated), the Potency result in test [1] and in test [2] was “inactive” throughout.

For `O=C1CCC(c2ccccc2)(C2CCN(Cc3ccc(I)cc3)CC2)C(=O)N1` (configuration not stated), the Potency entry in test [1] and in test [2] was “inactive” throughout.

As for `Cc1ncc(CCCN(C)C)cc1Nc1ncc2c(n1)-c1ccc(C(F)(F)F)cc1NC(=S)C2`, the Potency result in test [1] and in test [2] was “inactive” throughout.

Turning to `O=C1C=CC2OC(c3ccccc3)C(O)C2O1` (configuration not stated), the Potency entry in test [1] and in test [2] was “inactive” in each case.

For `C=C1C(O)C[C@@H]2C(C(=O)O)=CO[C@@H](O[C@@H]3O[C@H](CO)[C@@H](O)[C@H](O)[C@H]3OC(=O)c3ccc(O)cc3)[C@H]12` (some centres not stated), the Potency entry in test [1] and in test [2] was “inactive” each time.

Turning to `COc1cc(N)c(Cl)cc1C(=O)NC[C@@H]1CCN2CCC[C@@H]12`, the Potency entry in test [1] and in test [2] was “inactive” each time.

As for `C[C@@H]1O[C@@H](O[C@H]2[C@H](O[C@H]3CC[C@@]4(C)C(CC[C@]5(C)C4CC=C4[C@@H]6CC(C)(C)CC[C@]6(C(=O)O[C@@H]6OC[C@H](O)[C@H](O)[C@H]6O[C@@H]6O[C@@H](C)[C@H](O[C@@H]7O[C@H](CO)[C@@H](O)[C@H](O)[C@H]7O)[C@H](O)[C@H]6O)[C@H](O)C[C@]45C)C3(C)C)O[C@H](CO)[C@@H](O[C@@H]3OC[C@@H](O)[C@H](O)[C@H]3O)[C@@H]2O)[C@H](O)[C@H](O)[C@H]1O` (some centres not stated), the activity change, negative = inhibition in test [1] is -6.95% [at 19.1 µM]; in test [2], -3.53% [at 10.7 µM].

For `COC1=CC(=O)CC(C)C12Oc1cc(OC)cc(O)c1C2=O` (configuration not stated), the Potency result in test [1] and in test [2] was “inactive” in each case.

`c1ccc(-c2ncc(CN3CCN(c4ncccn4)CC3)[nH]2)cc1`: the Potency entry in test [1] and in test [2] was “inactive” throughout.

On to `C=C(CO)C12OC1C1(C)C(=CC2=O)C(O)C(O)CC1C` (configuration not stated), for which the Potency result in test [1] and in test [2] was “inactive” throughout.

On to `CC1(C)C2CC(OC3OC(COC4OCC(O)(CO)C4O)C(O)C(O)C3O)C1(C)CC2O` (configuration not stated), for which the Potency entry in test [1] and in test [2] was “inactive” throughout.

In the case of `C[S+](CC[C@H](N)C(=O)[O-])C[C@H]1O[C@@H](n2cnc3c(N)ncnc32)[C@H](O)[C@@H]1O` (some centres not stated), the Potency entry in test [1] and in test [2] was “inactive” in each case.

Take `COc1cc2nc(N3CCC(N4CCCCC4)CC3)nc(NC3CCCCCC3)c2cc1OC`: the Potency entry in test [1] and in test [2] was “inactive” each time.

Take `c1cn2cc(-c3ccc4cn[nH]c4c3)nc(Nc3ccc(N4CCOCC4)cc3)c2n1`: the Potency result in test [1] and in test [2] was “inactive” in each case.

As for `CC1(C)CC[C@]2(C(=O)O)[C@H](O)C[C@]3(C)C(=CCC4[C@@]5(C)CC[C@H](O[C@@H]6O[C@H](CO[C@@H]7OC[C@H](O)[C@H](O)[C@H]7O[C@@H]7OC[C@@H](O)[C@H](O)[C@H]7O)[C@@H](O)[C@H](O)[C@H]6O[C@@H]6O[C@H](CO)[C@@H](O)[C@H](O)[C@H]6O)C(C)(C)C5CC[C@]43C)[C@@H]2C1` (some centres not stated), the Potency entry in test [1] and in test [2] was “inactive” in each case.

Take `C=CC(C)(O)CC/C=C(\C)C(=O)OC1C(O)C(CO)OC(OC(=O)C23CCC(C)(C)CC2C2=CCC4C5(C)CCC(OC6OC(COC7OCC(OC(C)=O)C(O)C7OC7OC(COC(C)=O)C(O)C(O)C7O)C(O)C(O)C6O)C(C)(C)C5CCC4(C)C2(C)C(O)C3O)C1OC1OCC(OC2OCC(O)C(OC3OCC(O)C(O)C3O)C2O)C(O)C1O` (configuration not stated): the figures for the activity change, negative = inhibition in test [1] and in test [2] were 18.4% [at 19.1 µM] and 18.5% [at 10.7 µM], respectively.

Consider `C=C1C(=O)O[C@@H]2/C=C(\C)C(=O)/C=C/[C@](C)(O)C[C@@H](OC(=O)C(C)C)[C@@H]12`, for which the Potency result in test [1] and in test [2] was “inactive” in each case.

For the molecule `CN(C)C/C=C/C(=O)Nc1cccc(C(=O)Nc2ccc(Nc3nccc(-c4cccnc4)n3)cc2)c1`, in test [1], the Potency was 79.4 µM (active). Moreover, the Potency entry in test [2] was “inactive”.

For the molecule `CC(CO)C1CCC2(C)CC3C(CO)CC(O)C3C(C)(O)C/C=C/12` (configuration not stated), the Potency result in test [1] and in test [2] was “inactive” throughout.

With `CC1(CCOC2OC(CO)C(O)C(O)C2O)CCC23OC2(C1)C(O)CC1C(C)(C(=O)O)CCCC13C` (configuration not stated), the Potency result in test [1] and in test [2] was “inactive” each time.

For `Cc1ccc(F)cc1C(=O)Nc1ccc(C(=O)N2Cc3cccn3Cc3ccccc32)c(Cl)c1`, the Potency result in test [1] and in test [2] was “inactive” in each case.

Take `C=C(C)[C@@H]1CC[C@]2(C)CC[C@]3(C)[C@H](CC[C@@H]4[C@@]5(C)CC[C@@H](O)C(C)(C)[C@@H]5CC[C@]43C)[C@@H]12`: the Potency entry in test [1] and in test [2] was “inactive” each time.

As to `CN1CCc2nc(C(=O)N[C@@H]3C[C@@H](C(=O)N(C)C)CC[C@@H]3NC(=O)C(=O)Nc3ccc(Cl)cn3)sc2C1`, the Potency result in test [1] and in test [2] was “inactive” in each case.
